From PubChem BioAssay AID651789 (National Center for Advancing Translational Sciences (NCATS), 2012)
Records with an inconclusive call do not appear. Where a call stands in place of a potency, no number is given. The source made the active and inactive calls. The call rests on the fitted dose curve; in most records, active means well fitted inhibition curve with a large enough effect; inconclusive means small, poorly fitted or top-dose-only effect; inactive means no such curve, though single readings can be large or run the other way.

assay: Acumen qHTS Assay for Inhibitors of the mTORC1 Signaling Pathway in WT MEF Cells: Hit Validation; conditions: Acumen imaging; series mostly up to 37.3 µM; further: nearly all actives have a fitted effect of over 60% in size
Excerpt: The mammalian target of rapamycin (mTOR) is an intracellular serine/threonine kinase Aberrant regulation of mTOR signaling plays a causative role in a number of human diseases, including cancer, benign tumors such as lymphangioleiomyomatosis (LAM) and Tuberous Sclerosis Complex (TSC), and metabolic diseases such as diabetes and obesity. This project aims to identify inhibitors of ribosomal protein S6 (rpS6) phosphorylation. The phosphorylation of rpS6 is a key event downstream of mTOR activation. The assay uses a phospho-specific antibody of phospho-rpS6 to detect inhibitors of mTOR activation. Mutations in the Tsc1 and Tsc2 genes are the underlying genetic lesions responsible for TSC, causing constitutive activation of the mTORC1 pathway and leading to profound effects on cell metabolism. Aberrant metabolism in cancer has recently received significant attention as a target to develop therapeutic agents in the treatment of cancer.1 As Tsc2-/- cells have lost the ability to respond to energy and growth factor deprivation, these cells are unable to properly down regulate cellular biosynthetic processes in response to metabolic stress, and are thus extremely sensitive to glucose deprivation-induced death.2 A central goal of this project is to explore the unique cell survival and metabolic properties of cells with Tsc1 or Tsc2 by screening for compounds that selectively target the Tsc2-/- MEFs by screening both Tsc2-/- and WT MEF cell lines. We hope to better understand these aspects of TSC physiology in order to exploit them for therapeutic benefit.
NIH Molecular Libraries Probe Production Centers Network [MLPCN]
NIH Chemical Genomics Center [NCGC]
Assay Submitter (PI): Blenis, John; Harvard University
For quantitative high throughput analysis of mTORC1 signaling, we developed a cell-based assay for immuno-fluorescence based detection of rpS6 phosphorylation on the Acumen Explorer that will be used a platform for the primary small molecule screen. Mouse embryonic fibroblasts (MEFs) are cultured in 1536-well plates using DMEM + 10% FBS. Twenty-four hrs after plating, test compounds (solubilized in DMSO) are delivered and incubated with the cells for 24 hrs at 37 degree Celsius. Following the incubation, media with compound is aspirated and the cells are fixed in 4% paraformaldehyde (PFA) containing PBS + 0.2% TX-100. Next, PFA is aspirated, cells are washed two times with PBS plus 0.2% TX-100 and the cells are blocked for 1 hr at room temperature (blocking buffer: LiCOR Blocking Buffer plus 0.2% TX-100). This is followed by aspiration and staining with Alexa-488 conjugated-phospho-rpS6 Ser235/236 antibody for 2 hours at room temperature (Cell Signaling Technology # 4803, 1:50 dilution in blocking buffer). Cells are washed two times with PBS plus 0.2% TX-100, and stained with 10 uM propidium iodide (PI) for 20-25 minutes for cell number measurement (1:500 dilution of Hoescht staining is also added for IN Cell imaging). The plates are scanned on the Acumen Explorer laser scanning instrument (TTP Labtech) using the 488nm laser for simultaneous excitation of the Alexa-488 and PI. […] Fluorescence emission from the PI stain is selected using a 575-640 nm band pass filter. The normalized phospho-S6 staining is calculated as the ratio of the integrated Alexa 488 intensity divided by the integrated PI intensity for the single concentration rapamycin control (7.5 nM) and DMSO columns. […] Inhibition of the pathway is defined based on the normalized phospho-S6 intensity in rapamycin treated cells. Active cells are defined as those with a normalized phospho-S6 staining above this threshold, and each treatment is reported as the % positive cells in the well, where thresholds are defined by selecting wells with the highest and lowest signal and differentiating between the % non-active and % active populations. In addition to the pathway specific phospho-S6 endpoint, the number of PI stained cells from the Acumen is recorded as a measure of cell viability. […]
Potency means the concentration at half of the fitted maximal effect.

SMILES	Potency
COc1ccc(-n2ncc3c(NCCCOC(C)C)ncnc32)cc1	inactive
Cc1cccc(C2C=C(c3ccc(C)c(C)c3)Nc3nnnn32)c1 (stereo not given)	1.47 µM (active)
CCc1ccc(OCC(=O)N(Cc2ccc(C)cc2)Cc2ccco2)cc1	inactive
COc1ccc(Cl)cc1NC(=O)CCCS(=O)(=O)c1nc(-c2ccc(OC)c(OC)c2)cc(C(F)(F)F)n1	3.69 µM (active)
CCN1C(=O)c2ccccc2Sc2ccc(NC(=O)Cc3ccc(OC)cc3)cc21	inactive
CC[C@H](CO)Nc1nc(NCc2ccccc2)c2ncn(C(C)C)c2n1	inactive
O=S(=O)(NCc1nc2cccnc2n1Cc1ccccc1Cl)c1ccc(F)c(Cl)c1	inactive
CCOc1cc(-c2nnc(SCC(=O)NCc3ccccc3)nc2-c2ccc(OC)c(OCC)c2)ccc1OC	0.927 µM (active)
Cc1cccc(N(CC(=O)NCCSc2ccc(Cl)cc2)S(=O)(=O)c2ccccc2)c1C	inactive
O=C(Nc1ccc(-c2cc(C(F)(F)F)nn2-c2ccccc2)cc1)c1cccc(F)c1	inactive
Cc1ccccc1NC(=O)c1sc2nc3c(cc2c1N)CCCC3	inactive
CCc1ccccc1NC(=O)CSc1nc2c(oc3ccccc32)c(=O)n1-c1ccccc1F	inactive
Cc1ccc(C)c(NC(=O)c2nc(S(=O)(=O)Cc3ccc(F)cc3)ncc2Cl)c1	2.33 µM (active)
COCCCNC(=O)c1ccc(CSc2nc3cccnc3n2Cc2ccc(OC)cc2)cc1	inactive
O=C(Cn1c(=O)c2cccn2c2ccccc21)NCc1ccccc1F	inactive
Cc1ccc(-n2ncc(C(=O)NCCCN3CCc4ccccc4C3)c2C2CCN(C(=O)OC(C)(C)C)CC2)c(C)c1	inactive
Cc1c(C(=O)OC2CCC(C)CC2)[nH]c2c1C(=O)CC(c1ccc(F)cc1)C2 (stereo not given)	inactive
Cc1cc(C)cc(C(=O)Nc2ccc(-c3nc4ncccc4o3)cc2)c1	inactive
CC/C(=C(\c1ccccc1)c1ccc(OCCN(C)C)cc1)c1ccccc1	inactive
CCOC(=O)c1c(NC(=O)c2ccc(S(=O)(=O)N(C)C)cc2)sc2c1CCN(C)C2	inactive

SMILES	Potency
CN(C)c1ccc(NC(=O)Cn2cc(S(=O)(=O)Cc3ccccc3Cl)c3ccccc32)cc1	13.1 µM (active)
COc1ccccc1NC(=O)CSc1ccc(-c2ccccn2)nn1	inactive
CCS(=O)(=O)c1ncc(Cl)c(C(=O)Nc2ccc(S(=O)(=O)N(C)c3ccccc3)cc2)n1	0.927 µM (active)
Cc1ccc(-c2nnc(Nc3ccc(O)cc3)c3ccccc23)cc1S(=O)(=O)N1CCCCC1	inactive
O=C(CSc1nc2c([nH]c3ccccc32)c(=O)n1-c1ccc(F)cc1)NC1CCCCC1	inactive
Cc1cccc(Oc2coc3cc(OCC(=O)NC4CCCCC4)ccc3c2=O)c1	inactive
C#Cc1cccc(Nc2ncnc3cc(OCCOC)c(OCCOC)cc23)c1	inactive
CCCCn1c(=N)n(CCOc2ccccc2OC)c2ccccc21	11.7 µM (active)
CCOc1ccc(CCNC(=O)CCc2c(C)nc3cc(-c4ccccc4OC)nn3c2C)cc1	inactive
CCCCN1C(=O)C(O)(c2c(C)[nH]c3ccccc23)c2cc(Br)ccc21 (stereo not given)	inactive
COc1cccc(-c2nnc3sc(CN4CCCCC4)cn23)c1	1.65 µM (active)
O=C(NCc1ccc(Cl)cc1)C(=O)NCC(c1cccs1)S(=O)(=O)c1ccc(Cl)cc1 (stereo not given)	inactive
COc1ccc(C2=NS(=O)(=O)N(C)C(C(=O)Nc3ccc(OC(F)(F)F)cc3)=C2)cc1	inactive
CCCN1C(=O)C(Cc2nc3ccccc3c(=O)n2CC)c2cc(Br)ccc21 (stereo not given)	inactive
NS(=O)(=O)c1cc(C(=O)O)c(NCc2ccco2)cc1Cl	inactive
O=C(CCOc1ccccc1)N(Cc1cccnc1)c1nc2c(F)cccc2s1	13.1 µM (active)
Cc1cc(C)c(-c2n[nH]c3c2C(c2ccccc2F)N(Cc2ccco2)C3=O)c(O)c1 (stereo not given)	inactive
CCCCCn1c(=N)n(CC(O)COc2cccc(C)c2)c2ccccc21 (stereo not given)	4.14 µM (active)
CC(C)S(=O)(=O)c1oc(-c2cccs2)nc1S(=O)(=O)c1ccc(F)cc1	0.826 µM (active)
CCOC(=O)Cn1c(=O)c2c(nc(N3CCOCC3)n2Cc2ccccc2)n(C)c1=O	4.14 µM (active)
